Source: PubChem (National Center for Advancing Translational Sciences (NCATS))
A selection: hits, their analogues and other compounds. The true share with any hit is near 1.1%.
AmpC no deterg = inhibitors of E. coli AmpC beta-lactamase without detergent; hit rate 0.52% among 330,000; AID 485341; AmpC nitrocefin hydrolysis, absorbance 480 nm, 0.0001% Triton; Potency, µM (top dose mostly 57.1 µM), for inactives: at the highest dose activity change, negative = inhibition, actives largely listed as inhibitors;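 also: plate controls were no compound for no effect and no enzyme for full effect; nearly all actives have a fitted effect of over 20% in size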
Target sequence (P00811 whole entry, looked up): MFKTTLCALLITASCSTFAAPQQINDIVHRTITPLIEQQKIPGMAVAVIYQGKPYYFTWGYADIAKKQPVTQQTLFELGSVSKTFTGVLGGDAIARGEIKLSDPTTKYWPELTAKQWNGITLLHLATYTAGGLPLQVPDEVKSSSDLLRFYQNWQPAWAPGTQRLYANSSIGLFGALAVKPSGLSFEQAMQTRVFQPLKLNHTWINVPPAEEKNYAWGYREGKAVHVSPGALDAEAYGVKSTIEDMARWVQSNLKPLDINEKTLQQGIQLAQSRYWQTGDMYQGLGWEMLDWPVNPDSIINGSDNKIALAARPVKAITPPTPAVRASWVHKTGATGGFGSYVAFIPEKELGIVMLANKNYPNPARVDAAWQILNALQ
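AmpC (5.3 nM in the dispensed reagent) in 20 mM phosphate pH 7.0 with 0.01% (detergent screen) or 0.0001% Triton X-100 was preincubated with compounds for 15 min at room temperature. Nitrocefin was then added from an 800 uM solution, and hydrolysis was followed at 480 nm.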
Vaccinia Venus = vaccinia inhibition (Venus reporter); AID 720580; Vaccinia virus Venus reporter expression, fluorescence; hit rate 0.46% among 330,000; Potency, µM (top dose mostly 36.5 µM), for inactives: at the top dose activity change, negative = inhibition, actives largely listed as inhibitors; calls by dose curve; tested in A549 cells; also: nearly all actives have a fitted effect of over 30% in size
AmpC detergent = blocks E. coli AmpC beta-lactamase in detergent assay. AmpC hydrolysis of nitrocefin, absorbance 480 nm, 0.01% Triton. Potency, µM (titrated, usually from 114 µM), without a hit: at the highest dose activity change, negative = inhibition, hits mostly inhibitors. hit rate 0.041% among 370,000;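 also: 0% = no-compound wells and -100% = no-enzyme wells; nearly all actives have a fitted effect of over 25% in size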
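20 mM phosphate pH 7.0 + 0.01% (detergent screen) or 0.0001% Triton X-100; 5.3 nM AmpC reagent; cpd preinc 15 min RT; nitrocefin (800 uM stock) to start; A480 q20 s × 4 min; Activity was normalised to no-enzyme and no-compound control wells.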
Vaccinia mCherry = inhibitors of vaccinia virus infection (mCherry reporter signal); Vaccinia virus mCherry reporter infection, fluorescence; Potency, µM (doses to about 36.5 µM), for the others: at the highest dose activity change, negative = inhibition, most hits filed as inhibitors; hit rate 0.63% among 310,000; AID 720579; calls by dose curve; tested in A549 cells; also: nearly all actives have a fitted effect of over 35% in size
Starred values were filed as active, the others as inactive; i = inactive; ? = inconclusive; · = no result shown; ! = not active in a repeat; [ ] = dose if it differs, or a comment. Unless noted, calls follow the shape of the dose curve; as a rule, active = well fitted curve in the direction sought with a large enough effect; inconclusive = small, poorly fitted or top-dose-only effect, or another doubt; inactive = no such curve, though single readings can be large; an effect the other way counts as inactive or inconclusive. Unless noted, % is scaled to controls: 0 for no effect and ±100 for the full control effect; potency is read from the fitted curve at half-maximal effect.

SMILES	AmpC no deterg	Vaccinia Venus	AmpC detergent	Vaccinia mCherry
Cc1cc(-c2nnc3n2N=C(c2ccc(-c4ccccc4)cc2)CS3)n[nH]1	12%	?	-1%	11µM*
CCS(=O)(=O)N1CCN(c2ccc([N+](=O)[O-])c(NC(C)c3ccccc3)c2)CC1 (stereo not drawn)	-19%	-5%	-2%	·
CCSc1nnc(NC(=O)c2ccccn2)s1	-13%	?	4%	22µM*
C=C1C(=O)O[C@@H]2C[C@@H](C)[C@@H]3C4OC4C(=O)[C@@]3(C)[C@@H](O)[C@H]12 (stereo partly drawn)	44%	14µM*	-2%	?
O=C(N/N=C/c1ccc[nH]1)c1cc2ccccc2cc1O	14µM*	-11%	-7%	-6%
COCc1c(C(=O)N2CCCC(C)C2)cnn1-c1nccc(-c2cc(C)sc2C)n1 (stereo not drawn)	·	-3%	·	-5%
CC(C)OCc1cc(CN2CCN(c3cccc(C(F)(F)F)c3)CC2)c(O)c2ncccc12	·	-27%[7.34 µM]	16%	4µM*
Cc1nc2cc(NC(=O)C3CC34CCN(Cc3ccc(O)c(Cl)c3)CC4)ccc2s1 (stereo not drawn)	·	-12%	·	i
COC(=O)C1=C(C)N(CC2CC2)C(=NCc2cccc(C(F)(F)F)c2)N[C@H]1c1ccccc1	81%	-25%	?	i
Cc1cc2c(c(-c3ccc4nc(C)ccc4c3)c1)OC(CNC(=O)Cc1ccn(C)c1)C2 (stereo not drawn)	·	-15%	·	-25%
CN(CCO)C(=O)c1cn(C2CCN(Cc3ccc4ccccc4c3)CC2)nn1	·	0%	·	-7%
CCOc1ccc2nc(SC3CC(=O)N(c4cccc(OC)c4)C3=O)sc2c1 (stereo not drawn)	8.9µM*	-2%	-14%	-16%
C#CCOCCOCCOCCNc1nc(N2CCN(C(=O)CCCCCCCCCCNC(=O)[C@@H](CCSC)n3cc(CCO)nn3)CC2)nc(N2CCN(C(=O)CCCCCCCCCCNC(=O)[C@H]([C@@H](C)CC)n3cc(CCCCN=C(N)N)nn3)CC2)n1	288%	8.9µM*	?	?
C#CCOCCOCCOCCNc1nc(N2CCN(C(=O)CCCCCCCCCCNC(=O)[C@H](CCCCN)n3cc(CCCC(=O)O)nn3)CC2)nc(N2CCN(C(=O)CCCCCCCCCCNC(=O)[C@H](CCCN=C(N)N)n3cc(C[C@@H](C)CC)nn3)CC2)n1	322%	11µM*	?	?
S=c1nc[nH]c2c1sc1nc(-c3ccccc3)c3c(c12)CCCC3	-51%	?	-1%	14µM*
O=C(O)COc1ccc(/C=N/NC(=O)COc2nsnc2N2CCOCC2)cc1	0%	·	-7%	·
O=C(Nc1ccccc1-c1ccccc1)c1ccc(Cl)c([N+](=O)[O-])c1	-24%	13µM*	4%	20µM*
CCC1CN(Cc2ccc(COC)o2)Cc2cc(OC)ccc2O1 (stereo not drawn)	·	-3%	·	-6%
C=N[C@@H](C(=O)N[C@@H]1C(=O)N2[C@@H]1SC(C)(C)[C@@H]2C(=O)O)c1ccccc1	·	-8%	·	-9%
CCOc1ccc(-c2nnc(-c3ccccc3)n2-c2ccccc2)cc1	5.6µM*	·	1%	·
Cc1ccc(S(=O)(=O)CCSc2nccn2C)cc1	91%	-9%	-8%	-13%
COc1ccc(-c2cc(=O)oc3cc(OC(C)C(=O)O)ccc23)cc1 (stereo not drawn)	-34%	·	3%	·
CCn1c(-c2ccccc2F)nc2cc(NC(C)=O)cc(C(=O)N(C)Cc3ccccn3)c21	·	-24%	·	i
CCC1(C2CCN(Cc3ccc(C)s3)CC2)NC(=O)N(CC2COc3ccccc3O2)C1=O (stereo not drawn)	·	-18%	·	-22%
COc1ccc(CCNc2ccc(C(CC(N)=O)NC(=O)Cc3ccc(Br)cc3)cc2[N+](=O)[O-])cc1 (stereo not drawn)	-27%	-9%	5%	i
SMILES	AmpC no deterg	Vaccinia Venus	AmpC detergent	Vaccinia mCherry
COc1ccc(NC(=O)c2nc3nc(C)cc(C(F)F)n3n2)c(C)c1	·	-9%	3%	-3%
CN(c1ccccc1)S(=O)(=O)c1cccc(NC(=O)c2ccc(=O)[nH]n2)c1	2µM*	-16%	·	-5%
COc1ccc(S(=O)(=O)N(C)C)cc1NC(=O)Cc1c[nH]c2ccccc12	22µM*	-11%	-12%	-10%
Cc1cccc(CCNC(=O)C2CCN(S(=O)(=O)c3c(C)nn(C)c3C)CC2)c1	35%	-6%	?	-11%
COc1cccc(OC)c1C(=O)Nc1sc2c(c1C(N)=O)CCN(Cc1ccccc1)C2	70%	-11%	-11%	i
CC(C)CC(=O)NC(c1cccs1)c1ccc2cccnc2c1O (stereo not drawn)	-16%	?	-1%	6.3µM*
O=C(CSc1n[nH]c(-c2ccncc2)n1)Nc1ccc(F)cc1	-12%	-2%	2%	-5%
C=CCn1c2ccccc2c2nnc(SCCCn3c(=O)[nH]c4ccccc43)nc21	0%	10µM*	-9%	·
Oc1c(CN2CCN(c3ccccn3)CC2)cc(Cl)c2cccnc12	32%	11µM*	-10%	·
Cc1ccc(C(=O)O)cc1-c1ccc(/C=C2\SC(=O)N(CC(=O)Nc3ccccc3)C2=O)o1	-28%	-1%	56µM*	-13%
C#CCN(Cc1ccccc1)S(=O)(=O)C=C	-10%	1.6µM*!	6%	?
OCc1cn(-c2ccccc2)nc1-c1ccco1	-7%	-4%	?	-10%
COc1ccccc1-c1cn[nH]c1-c1ccc(OCc2ccc(F)cc2)cc1O	7.1µM*	·	4%	·
O=S(=O)(c1ccc2c(c1)C(=NO)c1cc(S(=O)(=O)N3CCCCC3)ccc1-2)N1CCCCC1	-30%	1.4µM*	7%	1.8µM*
COc1ccc(NC(=O)/C(Cl)=C(/Cl)S(=O)Cc2ccccc2Cl)cn1 (stereo not drawn)	-30%	2.8µM*	0%	2µM*
O=C(Nc1cccc(N2CCC(NCc3cnn(-c4cccc(F)c4)c3)CC2)c1)c1ccncc1	·	-3%	·	-23%
CSc1nc(C(=O)NCc2nc(-c3cccc(NC(=O)c4ccccn4)c3)oc2C)cs1	·	-2%	·	-13%
CC(=O)Nc1nc(C)c(-c2csc(Nc3ccc(O)cc3)n2)s1	?	·	-3%	·
Cc1cc2oc(=O)c(CC(=O)NCCCO)c(C)c2c2occ(C(C)(C)C)c12	212%	·	0%	·
CCOc1cc(CNCCO)cc(Br)c1OCc1ccccc1Cl	91%	10µM*	3%	-9%[1.46 µM]
Clc1ccc2c(c1)C(c1ccccc1Cl)=NCc1nnc(Br)n1-2	70%	?	-1%	13µM*
COC(C(=O)C(O)C(C)O)C1Cc2cc3cc(OC4CC(OC5CC(O)C(O)C(C)O5)C(O)C(C)O4)c(C)c(O)c3c(O)c2C(=O)C1OC1CC(OC2CC(OC3CC(C)(O)C(O)C(C)O3)C(O)C(C)O2)C(O)C(C)O1 (stereo not drawn)	·	0.28µM*	·	0.28µM*
COc1ccccc1CCc1nc2ccccc2n1C1CCN(C(=O)c2cc(C)nn2C)CC1	·	-1%	·	-8%
Cc1ccc2c(c1)CN(CCNC(=O)c1n[nH]c3c1CCCC3)CC(C)O2 (stereo not drawn)	·	-6%	·	-10%
COc1cc(-c2cc(C)c3c(OC)ccc(OC)c3n2)cc2c1OCCN(C(=O)CCn1ccc(C)n1)C2	·	-2%	·	-12%
Cc1nc2c(=O)n(C)c(=O)nc-2n(C)n1	-20%	0.5µM*	-4%	?
NC(=S)N/N=C/c1ccc2cccc(OCc3ccccc3)c2n1	-44%	?	3%	?
